Experimental data reported in PMC3218832.

Molecular target: RELA (p65) subunit of heterodimer;p52 subunit (Homo sapiens;Homo sapiens, UniProt Q04206;Q00653 1-307;4-332)
Experiment: protein binding microarray; high values mean tight binding
Settings: dsDNA, one strand shown

| Sequence | binding signal [z-score] |
| --- | --- |
| CAAAAGACCCT | 0.196 |
| AGGTTCATCCC | -0.313 |
| CGAAGCTTCCC | -0.568 |
| AGAGAGGTCCT | -0.592 |
| CGATATTTCCT | -0.495 |
| CAAGAACCCCC | 1.28 |
| GGAGGAGTCCC | 0.831 |
| CAAGTAATCCC | -0.426 |
| GGGATGCCCCT | 2.07 |
| AGATTTATCCC | -0.11 |
| GAGAGACTCCT | -1.21 |
| GAGAATACCCC | 1.18 |
| AGATTGACCCT | -0.704 |
| AGGGGAGTCCT | 1.1 |
| CAGGGGATCCC | 1.49 |
| AAGGTGTCCCT | 0.967 |
| CGGGGAATCCC | 2.81 |
| GAGGGCACCCT | -0.74 |
| CAGAATACCCT | 0.477 |

| Sequence | binding signal [z-score] |
| --- | --- |
| AGGAGGATCCT | -1.04 |
| AGAAAAGCCCC | 1.76 |
| GAAGGGCTCCC | -0.916 |
| CAAAAGTTCCC | 0.661 |
| GGGATCGTCCT | -0.296 |
| CGAGGGTTCCC | -0.377 |
| CAATAACTCCC | -0.231 |
| AAGAGGTTCCT | -0.822 |
| CAGTGAACCCC | -0.346 |
| AAAATCGCCCT | -0.504 |
| GAATAAGTCCC | 0.993 |
| AAGGACTCCCC | 0.665 |
| GAGGGCATCCC | -0.398 |
| AAAGTTACCCT | 0.376 |
| GAGTGCTTCCC | -0.157 |
| AAGTGAACCCT | -0.763 |
| GAGGGTTCCCT | -0.0267 |
| CAGATAGCCCT | -0.763 |
| GGAGAAACCCT | 0.623 |

Molecular target: RELB subunit;p50 subunit (Homo sapiens;Homo sapiens, UniProt Q01201;P19838 120-401;7-356)
Experiment: as above
Settings: dsDNA, one strand shown

| Sequence | binding signal [z-score] |
| --- | --- |
| CAAAAGACCCT | -0.111 |
| AGGTTCATCCC | -0.476 |
| CGAAGCTTCCC | -0.617 |
| AGAGAGGTCCT | -0.624 |
| CGATATTTCCT | -0.725 |
| CAAGAACCCCC | 1.46 |
| GGAGGAGTCCC | 0.725 |
| CAAGTAATCCC | -0.117 |
| GGGATGCCCCT | 1.74 |
| AGATTTATCCC | -0.291 |
| GAGAGACTCCT | -1.19 |
| GAGAATACCCC | 1.05 |
| AGATTGACCCT | -0.635 |
| AGGGGAGTCCT | 0.907 |
| CAGGGGATCCC | 1.12 |
| AAGGTGTCCCT | 1.01 |
| CGGGGAATCCC | 2.64 |
| GAGGGCACCCT | -0.75 |
| CAGAATACCCT | 0.743 |

| Sequence | binding signal [z-score] |
| --- | --- |
| AGGAGGATCCT | -0.926 |
| AGAAAAGCCCC | 1.77 |
| GAAGGGCTCCC | -0.771 |
| CAAAAGTTCCC | 0.674 |
| GGGATCGTCCT | -0.598 |
| CGAGGGTTCCC | -0.397 |
| CAATAACTCCC | 0.426 |
| AAGAGGTTCCT | -0.701 |
| CAGTGAACCCC | -0.298 |
| AAAATCGCCCT | -0.55 |
| GAATAAGTCCC | 1.38 |
| AAGGACTCCCC | 0.692 |
| GAGGGCATCCC | -0.647 |
| AAAGTTACCCT | 0.557 |
| GAGTGCTTCCC | -0.589 |
| AAGTGAACCCT | -0.923 |
| GAGGGTTCCCT | -0.011 |
| CAGATAGCCCT | -0.804 |
| GGAGAAACCCT | -0.35 |

Molecular target: T1, RELB subunit;p52 subunit (Homo sapiens;Homo sapiens, UniProt Q01201;Q00653 120-401;4-332)
T1 sequence 1: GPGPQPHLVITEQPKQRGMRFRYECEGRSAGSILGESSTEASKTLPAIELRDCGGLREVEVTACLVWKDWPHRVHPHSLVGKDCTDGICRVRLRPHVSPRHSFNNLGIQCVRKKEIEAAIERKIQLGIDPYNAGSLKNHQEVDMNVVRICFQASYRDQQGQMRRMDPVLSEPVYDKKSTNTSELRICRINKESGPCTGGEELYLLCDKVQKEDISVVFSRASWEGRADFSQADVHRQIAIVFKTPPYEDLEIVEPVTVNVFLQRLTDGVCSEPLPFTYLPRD
T1 sequence 2: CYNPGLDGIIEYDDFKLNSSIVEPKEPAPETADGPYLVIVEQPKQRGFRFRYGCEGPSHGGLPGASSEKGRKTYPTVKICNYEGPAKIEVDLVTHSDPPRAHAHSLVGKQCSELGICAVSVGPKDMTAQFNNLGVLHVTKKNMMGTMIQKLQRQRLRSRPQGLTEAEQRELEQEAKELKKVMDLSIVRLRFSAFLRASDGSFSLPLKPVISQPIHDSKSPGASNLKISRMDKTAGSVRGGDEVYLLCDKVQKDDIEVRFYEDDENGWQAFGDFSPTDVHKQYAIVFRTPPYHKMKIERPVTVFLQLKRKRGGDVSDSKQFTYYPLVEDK
Experiment: as above
Settings: dsDNA, one strand shown

| Sequence | binding signal [z-score] |
| --- | --- |
| CAAAAGACCCT | -0.0281 |
| AGGTTCATCCC | -0.362 |
| CGAAGCTTCCC | -0.463 |
| AGAGAGGTCCT | -0.363 |
| CGATATTTCCT | -0.422 |
| CAAGAACCCCC | 1.32 |
| GGAGGAGTCCC | 0.409 |
| CAAGTAATCCC | -0.123 |
| GGGATGCCCCT | 1.82 |
| AGATTTATCCC | -0.135 |
| GAGAGACTCCT | -1.24 |
| GAGAATACCCC | 1.31 |
| AGATTGACCCT | -0.605 |
| AGGGGAGTCCT | 0.881 |
| CAGGGGATCCC | 1.18 |
| AAGGTGTCCCT | 1.5 |
| CGGGGAATCCC | 2.75 |
| GAGGGCACCCT | -0.795 |
| CAGAATACCCT | 0.882 |

| Sequence | binding signal [z-score] |
| --- | --- |
| AGGAGGATCCT | -0.821 |
| AGAAAAGCCCC | 1.57 |
| GAAGGGCTCCC | -0.771 |
| CAAAAGTTCCC | 0.512 |
| GGGATCGTCCT | -0.614 |
| CGAGGGTTCCC | -0.335 |
| CAATAACTCCC | -0.00688 |
| AAGAGGTTCCT | -0.585 |
| CAGTGAACCCC | -0.205 |
| AAAATCGCCCT | -0.442 |
| GAATAAGTCCC | 1.13 |
| AAGGACTCCCC | 0.442 |
| GAGGGCATCCC | -0.505 |
| AAAGTTACCCT | 0.191 |
| GAGTGCTTCCC | -0.383 |
| AAGTGAACCCT | -0.758 |
| GAGGGTTCCCT | 0.0453 |
| CAGATAGCCCT | -0.675 |
| GGAGAAACCCT | 0.176 |

Molecular target: C-Rel subunit;p50 subunit (Homo sapiens;Homo sapiens, UniProt Q04864;P19838 1-285;7-356)
Experiment: as above
Settings: dsDNA, one strand shown

| Sequence | binding signal [z-score] |
| --- | --- |
| CAAAAGACCCT | -0.615 |
| AGGTTCATCCC | -0.498 |
| CGAAGCTTCCC | -0.253 |
| AGAGAGGTCCT | -1.31 |
| CGATATTTCCT | -0.166 |
| CAAGAACCCCC | 1.04 |
| GGAGGAGTCCC | 0.717 |
| CAAGTAATCCC | 0.0809 |
| GGGATGCCCCT | 1.22 |
| AGATTTATCCC | 0.062 |
| GAGAGACTCCT | -1.58 |
| GAGAATACCCC | 1.03 |
| AGATTGACCCT | -0.895 |
| AGGGGAGTCCT | 0.64 |
| CAGGGGATCCC | 0.893 |
| AAGGTGTCCCT | 0.63 |
| CGGGGAATCCC | 2.51 |
| GAGGGCACCCT | -1.04 |
| CAGAATACCCT | 0.496 |

| Sequence | binding signal [z-score] |
| --- | --- |
| AGGAGGATCCT | -1.4 |
| AGAAAAGCCCC | 0.96 |
| GAAGGGCTCCC | -1.05 |
| CAAAAGTTCCC | 0.746 |
| GGGATCGTCCT | -0.493 |
| CGAGGGTTCCC | -0.0483 |
| CAATAACTCCC | 0.223 |
| AAGAGGTTCCT | -1.22 |
| CAGTGAACCCC | -0.189 |
| AAAATCGCCCT | -0.504 |
| GAATAAGTCCC | 1.03 |
| AAGGACTCCCC | 0.76 |
| GAGGGCATCCC | -0.179 |
| AAAGTTACCCT | 0.279 |
| GAGTGCTTCCC | -0.23 |
| AAGTGAACCCT | -1.27 |
| GAGGGTTCCCT | -0.173 |
| CAGATAGCCCT | -1.23 |
| GGAGAAACCCT | 0.255 |
